HCV inhibitor – blocks hepatitis C virus. Potency, µM (doses to about 41.8 µM), for the others: at the highest dose activity change, negative = inhibition, usual class: inhibitors. hit rate 3.4% among 340,000. Huh7.5.1 HCVcc-Cre infection, luciferase reporter, 44 h; further: potency means the concentration at half of the fitted maximal effect
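HCVcc-Cre virus at an moi near 0.5 was added right after compound to cells cultured 4 h from seeding (1,000 cells/well). Luciferase activity was determined 44 h later, 15 min after substrate addition at RT.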
Pf growth 96h – P. falciparum growth inhibition at 96 hour, primary screen for plastid delayed-death inhibitors; P. falciparum luciferase reporter growth, 96 h; hit rate 6.9% among 320,000; Potency, µM (titrated, usually from 28.7 µM), inactives show top-dose activity change, negative = inhibition, most hits filed as inhibitors; further: potency means the concentration at half of the fitted maximal effect
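Parasite growth measured via integrated firefly luciferase reporter in P. falciparum. Infected erythrocytes at 2% hematocrit, 0.05% parasitemia final were treated 96 hours at 37 C under 5% CO2, and luminescence was read.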
Marburg entry inh – blocks Marburg virus binding to or entry into cells | Marburg virus pseudotyped entry inhibition, cell reporter | Potency, µM (doses to about 37.8 µM), without a hit: at the top dose activity change, negative = inhibition, hits mostly inhibitors | hit rate 1.8% among 300,000 | AID 540276; calls by dose curve; tested in HEK293 cells; further: potency means the concentration at half of the fitted maximal effect
LASV entry inh – inhibitors of Lassa virus binding or cell entry; Potency, µM (highest dose often 37.9 µM), without a hit: at the top dose activity change, negative = inhibition, usual class: inhibitors; Lassa virus pseudotype entry inhibition, cell reporter; AID 540256; hit rate 1.2% among 300,000; calls by dose curve; tested in HEK293 cells; further: potency means the concentration at half of the fitted maximal effect; nearly all actives have a fitted effect of over 50% in size
HCMV inh – blocks human cytomegalovirus replication; HFF cells, HCMV-luciferase reporter, 72 h; stronger effect = lower value; activity change, negative = inhibition, % at 57.5 µM; hit rate 4.5% among 410,000; AID 1259415; in the data active means activity change below about -60%; inconclusive means no clear call, values can overlap the other calls; inactive means above about -39%
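Two-dose cell screen: HFF monolayers treated with compounds and infected with luciferase-expressing HCMV at 1 PFU/cell, 72 h at 37C, then lysed for luciferase measurement.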
Pf growth 48h – inhibits P. falciparum growth in the first generation, 48 h; P. falciparum luciferase growth in erythrocytes, 48 h; Potency, µM (doses to about 28.7 µM), without a hit: at the top dose activity change, negative = inhibition, most hits filed as inhibitors; hit rate 5.9% among 310,000; AID 504832; further: potency means the concentration at half of the fitted maximal effect
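Here the parasites carry a stable luciferase gene and grow inside erythrocytes in Albumax-based RPMI medium with compound for one erythrocytic cycle. Activity is scored as loss of luminescent signal.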
* hit, by the source's call; ? = inconclusive; / = no result shown; [ ] = another dose, or the depositor's remark. The list is not random: actives were taken first. Their share in the collection is about 14%. Unless noted, the call rests on the fitted dose curve; in most records, active means well fitted inhibition curve with a large enough effect; inconclusive means small, poorly fitted or top-dose-only effect, or another doubt; inactive means no such curve, though single readings can be large or run the other way. On the % scale 0 is the no-effect control and ±100 the full control effect.

SMILES	HCV inhibitor	Pf growth 96h	Marburg entry inh	LASV entry inh	HCMV inh	Pf growth 48h
COc1ccc(C(=O)NCCSCc2ccc(C)cc2)cc1	-1%	?	0%	?	-29	?
Cc1nc2ccccc2c(=O)n1-c1ccccc1C(F)(F)F	1%	?	9%	-2%	28	?
O=C(NCc1ccccc1)C1=C[C@H](c2csc3ccccc23)C[C@H](OCCCCO)O1	-40%	?	/	/	-95*	?
COc1ccc(Cl)cc1NC(=O)COc1cccc(-n2cnnn2)c1	?	1%[5.75 µM]	4%	4%	?	-22%
O=C(c1cc(-c2ccccc2)nn1-c1ccccc1)N1CCN(S(=O)(=O)c2c(F)cccc2F)CC1	13µM*	?	18%	?	-20	?
Cc1ccc(S(=O)(=O)/N=C(/c2ccccc2)N2CCOCC2)cc1	-4%	-18%	?	8%	-2	10%
CCC(=O)Nc1ccc(NC(=O)c2oc3ccccc3c2C)cc1	-17%	?	/	/	1	88%
O=C(Nc1nc(-c2cccs2)cs1)c1cccc(S(=O)(=O)N2CCCCC2)c1	11µM*	?	?	-5%	105	?
CCOc1ccc(CC(=O)Nc2c(C(N)=O)oc3ccc(Br)cc23)cc1OCC	1%	12µM*	0%	/	-3	/
CC(C(=O)N(C)C1CCS(=O)(=O)C1)N1C(=O)/C(=C/c2ccc(F)cc2)SC1=S (stereo not drawn)	-23%	12µM*	/	/	?	13µM*
O=c1[nH]cnc2c1ccn2C1OC(CO)C(O)C1O (stereo not drawn)	1.1µM*	/	/	/	-69*	/
CC1=C(C(=O)OCc2ccccc2)C(c2ccccc2OS(=O)(=O)c2ccc([N+](=O)[O-])cc2)NC(=O)N1CCCC(=O)O (stereo not drawn)	7%	/	/	/	14	/
CCOc1ccc(CCNC(=O)c2cc(S(=O)(=O)N3CCOCC3)ccc2C)cc1OCC	-9%	?	-5%	2%	0	?
COc1ccc(-c2noc(CC(=O)Nc3cc(OC)ccc3OC)n2)cc1	/	/	/	-5%[46.1 µM]	-27	/
O=C(Nc1ccc(F)c(Cl)c1)c1cc(C2CCCCN2C(=O)CCc2ccccc2)on1 (stereo not drawn)	/	/	/	/	-35	/
CCOC(=O)N1CCN(S(=O)(=O)c2ccc(C(=O)N(CCN(C)C)c3nc4ccc(Cl)cc4s3)cc2)CC1	?	-29%	/	/	-25	-21%
CCCN(CCO)CCCc1ccccc1	6%	28%	9%	2%	54	/
Cc1cc(SCC(=O)N2CCCC2)nc2ccccc12	-14%	?	2%	5%	-24	148%
CCc1ccc(-c2cc(C)no2)cc1S(=O)(=O)N1CCN(c2ccc(OC)cc2)CC1	?	0%	?	?	-67*	?
Cc1ccc(S(=O)(=O)N2CCN(c3ncnc4sccc34)CC2)cc1C	11µM*	12µM*	?	?	-72*	13µM*
O=[N+]([O-])c1ccc2c(c1)C(N1CCOCC1)/C(=C/COc1ccc3ccccc3c1Br)O2 (stereo not drawn)	-18%	?	13µM*	?	15	6.6µM*
O=C(O)CCCN1C(=O)/C(=C\c2ccco2)SC1=S	10%	2.9µM*	?	?	?	-9%
Cc1cc(C)cc(OCCn2ccnc2)c1	6.3µM*	0%	/	/	-4	-11%
O=c1ccsc2ccccc12	22%	/	17%	9%	59	/
CCCSc1nnc(CSc2nc(C)cc(C)n2)n1C	24%	10µM*	1%[46.1 µM]	/	-21	-12%
CCOC(=O)CC1=NN(c2ccccc2)C(=O)C1	3%	36%[5.75 µM]	14%[46.1 µM]	-11%	?	-10%
CC1CCCN(Cc2c(O)ccc3c4c(c(=O)oc23)CCCC4)C1 (stereo not drawn)	-5%	1.5µM*	/	/	-33	1.3µM*
OCC[C@H]1C[C@@H](O)[C@H](O)[C@]2(Cc3ccccc3CO2)O1	42%	4%	/	/	-26	6%
CC(C)N1CCC(N2CCN(C3CCCC3)CC2CCO)CC1 (stereo not drawn)	4%	13µM*	-11%[46.1 µM]	14%	-11	-14%
CCOC(=O)C1=C[C@@]2(CC)CCCN3CCc4c(n1c1ccccc41)[C@H]32	/	-1%	?	/	/	6µM*

Assay outcomes as filed in PubChem.
